Active and inactive are the calls of the source. Where a call stands in place of a potency, no number is given. Calls come from the whole dose curve.

The test deals with Gonadotropin-releasing hormone receptor (Homo sapiens) (UniProt P30968). The test can be described thus: Human gonadotropin-releasing hormone receptor (GnRHR) small molecule agonists, calcium flux assay in GnRHR-HEK293 cells (AID 1920063). Note: nearly all actives have a fitted effect of over 35% in size. Particulars: calcium flux fluorescence, agonist mode; series mostly up to 57.6 µM. The method, boiled down:
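Compounds dissolved in DMSO are pin-transferred onto dye-loaded GnRHR-HEK293 cells, which were seeded 18 h before at 37 C/5% CO2. Calcium signal is read as fluorescence intensity at 1 s intervals for 3 min.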
Background: A change in cytosolic calcium serves as a functional read-out for many receptors and channels.

Gonadotropin-releasing hormone receptor (Homo sapiens), sequence (P30968 whole entry, looked up): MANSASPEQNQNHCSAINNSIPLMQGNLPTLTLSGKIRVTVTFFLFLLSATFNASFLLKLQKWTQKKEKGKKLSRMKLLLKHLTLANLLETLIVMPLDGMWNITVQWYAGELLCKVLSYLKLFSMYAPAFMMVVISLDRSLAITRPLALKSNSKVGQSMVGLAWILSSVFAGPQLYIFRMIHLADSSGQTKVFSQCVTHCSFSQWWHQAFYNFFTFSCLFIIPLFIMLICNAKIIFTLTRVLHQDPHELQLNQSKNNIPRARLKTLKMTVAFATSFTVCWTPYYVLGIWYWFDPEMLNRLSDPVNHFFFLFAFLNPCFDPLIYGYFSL

Take `CCOC(=O)C(C)Oc1ccc(Oc2cnc3cc(Cl)ccc3n2)cc1` (configuration not stated): the Potency entry is “inactive”.

Take `CCCCOCCOCCOCCO`: the Potency result is “inactive”. Take `CC(C)(C)C(=O)C1C(=O)c2ccccc2C1=O`: the Potency entry was “inactive”. With `N[C@H](Cc1c[nH]c2ccccc12)C(=O)O`, the Potency entry was “inactive”. With `CCC(=O)c1ccc(O)cc1` the entry was “inactive”; with `c1ccc2c(c1)Oc1ccccc1S2`, “inactive”.

For the molecule `CC1(C)C(O)C(C)(C)C1O` (configuration not stated), the Potency entry is “inactive”.

Regarding `CCOc1ccccc1OCC`, the Potency result is “inactive”. The same measure for `CC(O)C(CO)C(C)O` (configuration not stated): “inactive”. Turning to `CCC(C)C(=O)OCCc1ccccc1` (configuration not stated), the Potency result was “inactive”. For `CCCCCCCCCCCCCCC(=O)O`, the Potency result is “inactive”.

Regarding `Cc1ccc(S(=O)(=O)NC2CCCCC2)cc1`, the Potency entry was “inactive”. With `Clc1ccc2c(Cl)ccnc2c1` the entry was “inactive”; with `Cn1cnc2c(F)c(Nc3ccc(Br)cc3Cl)c(C(=O)NOCCO)cc21`, “inactive”.

As to `CC(C)(CO)[C@@H](O)C(=O)NCCC(=O)O`, the Potency entry was “inactive”. In the case of `Cc1ccc(N)cc1[N+](=O)[O-]`, the Potency result was “inactive”.

For `CC1(C)[C@H](C(=O)OCc2cccc(Oc3ccccc3)c2)[C@@H]1C=C(Cl)Cl`, the Potency entry is “inactive”. With `Cc1sccc1Br` the entry was “inactive”; with `C=CCCCCCCCC`, “inactive”; with `ON=C1CCCCC1`, “inactive”.

With `CC(C)(C)CC(C)(C)c1ccc(O)c(-n2nc3ccccc3n2)c1`, the Potency entry is “inactive”.

As to `O`, the Potency result was “inactive”. With `O=C(O)c1cc(=O)[nH]c(=O)[nH]1` the entry was “inactive”. With `COCC(C)OC(C)=O` (configuration not stated) the entry was “inactive”. With `CC/C=C\C#N` the entry was “inactive”. On to `CCOC(=O)c1ccc(N)cc1`, for which the Potency entry is “inactive”. With `C=CCCC` the entry was “inactive”. For `CC(=O)C1(C)CC2=C(CCCC2(C)C)CC1C` (configuration not stated), the Potency result was “inactive”. For `NCC1CCCC(CN)C1` (configuration not stated), the Potency entry was “inactive”. `COC(=O)/C=C(/C)N`: the Potency result is “inactive”. The same measure for `CC(C)(C)c1ccc(CCC=O)cc1`: “inactive”. The same measure for `O=C(O[C@@H]1Cc2c(O)cc(O)cc2O[C@@H]1c1cc(O)c(O)c(O)c1)c1cc(O)c(O)c(O)c1`: “inactive”.

These data come from PubChem BioAssay (Tox21).
